# PubChem BioAssay (NCI)
# This is part of a sample that, as a whole, favours compounds with a hit. Of some 83,000 tested, about 20% had one in any assay.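 Assay: single dose, 48 h. Readout: percent growth (0 = no net growth; negative = cell death). Active: <10.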 Values without a mark were called inactive. Activity calls are given as the source filed them.
# Key:
# Experiment in all cases: NCI-60 one-dose screen, 48 h (100 = growth as untreated, 0 = no growth, -100 = all killed)
# Settings in all cases: 10 µM unless noted
# NCI-H23 lung = tested on: NCI-H23 lung
# NCI-H226 lung = tested on: NCI-H226 lung
# NCI-H322M lung = tested on: NCI-H322M lung
# HOP-62 NSCLC = tested on: HOP-62 NSCLC
# NCI-H460 lung = tested on: NCI-H460 lung
# HOP-92 NSCLC = tested on: HOP-92 NSCLC
# NCI-H522 lung = tested on: NCI-H522 lung
# A549/ATCC NSCLC = tested on: A549/ATCC NSCLC
# 786-0 renal = tested on: 786-0 renal
# COLO 205 colon = tested on: COLO 205 colon
# DU-145 prostate = tested on: DU-145 prostate
# K-562 leukemia = tested on: K-562 leukemia
# MALME-3M melanoma = tested on: MALME-3M melanoma
# MDA-MB-231 breast = tested on: MDA-MB-231 breast
# RXF 393 renal = tested on: RXF 393 renal
# SF-268 CNS = tested on: SF-268 CNS
# SF-295 CNS = tested on: SF-295 CNS
# SF-539 CNS = tested on: SF-539 CNS
# UACC-257 melanoma = tested on: UACC-257 melanoma
# M14 melanoma = tested on: M14 melanoma
SMILES,growth (NCI-H23 lung),growth (NCI-H226 lung),growth (NCI-H322M lung),growth (HOP-62 NSCLC),growth (NCI-H460 lung),growth (HOP-92 NSCLC),growth (NCI-H522 lung),growth (A549/ATCC NSCLC),growth (786-0 renal),growth (COLO 205 colon),growth (DU-145 prostate),growth (K-562 leukemia),growth (MALME-3M melanoma),growth (MDA-MB-231 breast),growth (RXF 393 renal),growth (SF-268 CNS),growth (SF-295 CNS),growth (SF-539 CNS),growth (UACC-257 melanoma),growth (M14 melanoma)
COc1cccc(NC(=O)Cn2cc(CN3CCN(c4ccnc5cc(Cl)ccc45)CC3)nn2)c1,95%,81.6%,91.2%,71.6%,97.5%,41.2%,80.6%,87.9%,99.2%,112%,104%,67.4%,95.6%,73.9%,95%,84.7%,87.5%,87.7%,102%,104%
N#Cc1cnc(NCCc2ccncc2)nc1-n1cnc2ccccc21,76%,68.7%,35%,77.3%,39.5%,95.7%,55.8%,53.5%,40.3%,72.1%,51.9%,60.9%,69%,76.2%,52.7%,53%,75.1%,61.3%,102%,47.9%
O=S(=O)(Nc1ccccc1)c1ccc(C2CC3(Cl)C(Cl)=C(Cl)C2(Cl)C3(Cl)Cl)cc1 (stereo not given),22.1%,74.3%,61.5%,51.4%,21.1%,-10.3% (active),29.9%,30.2%,32.4%,29.2%,66.4%,27%,35.1%,59.3%,32.9%,57.2%,8.38% (active),72.9%,36.8%,52.6%
Cc1cccc(Cl)c1NC(=O)c1ccc2nc(NC(=O)NCCN(C)C)sc2c1,103%,100%,101%,60.3%,107%,64.1%,77.5%,102%,87.7%,45.1%,104%,14.7%,70.7%,92.6%,47.5%,93.6%,86.7%,79.8%,86.1%,90.5%
